Bioassay records (PubChem BioAssay)
ATG4B inhibitor: blocks human ATG4B protease cleavage of LC3 substrate | hit rate 0.51% among 340,000 | inhibition, % at 8.33 µM | ATG4B cleavage of LC3-PLA2, NBD-HPC fluorescence, 1 h | Q9Y4P1 | AID 504462; in the data active = inhibition above about 40%
CHRM1 agonist: human M1 muscarinic receptor agonism | P11229 | CHO-K1 hM1, Fluo-8 calcium fluorescence, agonist mode; 0% DMSO, 100% acetylcholine EC100 | activation, % at 3 µM | hit rate 0.33% among 360,000 | AID 588814;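 active = activation above the run's mean compound activation plus 3 SD, cut at about 16% in these data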;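 also: peak over basal fluorescence ratio within a 140 s kinetic read after compound addition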
Target sequence (P11229 whole entry, looked up): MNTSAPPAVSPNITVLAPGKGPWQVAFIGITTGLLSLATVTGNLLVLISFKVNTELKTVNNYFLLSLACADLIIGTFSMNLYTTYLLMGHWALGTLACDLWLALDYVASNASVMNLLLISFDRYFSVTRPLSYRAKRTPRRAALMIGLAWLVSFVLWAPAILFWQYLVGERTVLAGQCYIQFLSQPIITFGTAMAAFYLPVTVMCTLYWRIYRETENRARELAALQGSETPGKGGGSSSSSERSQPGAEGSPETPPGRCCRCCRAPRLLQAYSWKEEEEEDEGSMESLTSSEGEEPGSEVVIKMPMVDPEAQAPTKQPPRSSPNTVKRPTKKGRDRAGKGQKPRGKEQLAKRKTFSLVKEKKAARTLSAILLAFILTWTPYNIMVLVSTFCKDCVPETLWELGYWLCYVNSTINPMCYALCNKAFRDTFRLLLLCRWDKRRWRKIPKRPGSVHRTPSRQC
M1 antag: human CHRM1 antagonism; CHO-K1 hM1, Fluo-8 calcium fluorescence, ACh EC80 antagonist; inhibition, % at 3 µM; hit rate 1.3% among 360,000;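 active = percent inhibition above its own plate's cutoff, namely the mean of that plate's compound wells plus 3 SD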;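 also: peak over basal fluorescence ratio during 140 s after agonist addition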
CHRM1 PAM: potentiates human M1 receptor response to acetylcholine | P11229 | CHO-K1 hM1, Fluo-8 calcium fluorescence, ACh EC20; 0% = ACh EC20, 100% = maximal ACh | activation, % at 3 µM | hit rate 0.088% among 360,000 | AID 588819; in the data active = activation above about 19%, passing the limit was not always enough
SKN-1 block: blocks SKN-1 activity in C. elegans; C. elegans VP596 Pgst-4::GFP/RFP ratio, acrylamide-induced, 24 h; inhibition, % at 21.8 µM; hit rate 0.49% among 360,000; AID 624304;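 active = interference check ratio from 0.5 to 1.5 plus GFP to RFP signal ratio inhibition reaching or exceeding a fixed threshold, cut at about 30% in these data, passing the limit was not always enough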
Myeloid diff 2: compounds promoting myeloid differentiation; calls only at 10 µM; ER-HoxA9 myeloid progenitors, lysozyme-GFP differentiation, flow cytometry; hit rate 1% among 360,000; AID 624256;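 active = normalized GFP-positive differentiation at or above the plate's own cutoff, the solvent-only control mean plus 3 SD; inconclusive = no clear call, values can overlap the other calls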;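 also: cells exposed to compound for four days before flow analysis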
Of the large screens only hits and unclear results are named; the others gave an inactive call. Hits are enriched below; roughly 3.5% of the tested compounds scored in any of these assays.

CN(C)CCNC(=S)Nc1ccc(Cl)cc1	CHRM1 PAM 25
Cc1ccc(S(=O)(=O)NC(C)(C)C)cc1C(=O)OCC(=O)N1CCCC1=O	none
CCN(CC(=O)Nc1ccc2c(c1)OCCO2)S(=O)(=O)c1ccccc1	none
Cc1cc(C)c(S(=O)(=O)N2CCN(C(=O)N3CCCCC3)CC2)c(C)c1	Myeloid diff 2 active
CN1CCCC1CCNc1ccc2sc3ccccc3c(=O)c2c1 (stereo not drawn)	Myeloid diff 2 active
CN(C(=O)c1ccco1)c1nc(-c2ccccc2)cs1	SKN-1 block 40
Cc1ccc2c(c1)c(C)c(C)n2CC(O)Cn1nnc2ccccc21 (stereo not drawn)	SKN-1 block 60.3, Myeloid diff 2 active
CC1(C2CC2)NC(=O)N(CC(=O)N2CCN(S(=O)(=O)c3ccc(F)c(F)c3)CC2)C1=O (stereo not drawn)	none
Cc1ccc2c(c1)NC(=O)C(CC(=O)NCCN(CC(C)C)CC(C)C)O2 (stereo not drawn)	M1 antag 28
Nc1c(-c2ccccc2)n[nH]c1-c1ccccc1	M1 antag 103.8
Cc1ccc(NC(=O)c2cc(S(=O)(=O)N(C)C)ccc2N2CCCC2)cc1S(=O)(=O)N(C)C	M1 antag 31.8
CCN(C[C@H]1N[C@@](CC)(C(=O)OC)[C@H]2C(=O)N(Cc3ccccc3)C(=O)[C@@H]12)C(=O)c1ccc(C(C)(C)C)cc1	M1 antag 27.8
CC(C)c1ccc(CN(C(=O)/C=C/c2ccco2)C2CCS(=O)(=O)C2)cc1 (stereo not drawn)	none
C=CCN(CC=C)CC(O)CN(c1cc([N+](=O)[O-])ccc1OC)S(=O)(=O)c1ccccc1 (stereo not drawn)	SKN-1 block 38
C=CCNc1nc(-c2ccc([N+](=O)[O-])cc2)cs1	SKN-1 block 51.1
Cc1[nH]n2cnnc2c(=O)c1Br	none
CCOC(=O)c1c(NC(=O)c2c(-c3ccccc3)noc2C)sc(C)c1-c1ccccc1	Myeloid diff 2 active
c1ccc(COc2ccc(OCCCN3CCCC3)cc2)cc1	M1 antag 46
CN(Cc1ccccc1Cl)C(=O)CNC(=O)C12CC3CC(CC(C3)C1)C2	none
CCOC(=O)COc1ccc2c(c1)c(C(C)=O)c(C)n2-c1ccccc1	none
CCN(c1ccccc1)S(=O)(=O)c1ccc(C(=O)NCC(c2cccs2)N(C)C)cc1 (stereo not drawn)	M1 antag 36
Cc1ccc(Nc2ncnc3sc(C)c(C)c23)cc1C	Myeloid diff 2 active
Nc1cccc2c(O)cccc12	Myeloid diff 2 active
O=C(NCc1ccccc1C(F)(F)F)c1cccc2c1C(=O)c1ccc(N3CCC(N4CCCCC4)CC3)cc1S2(=O)=O	M1 antag 39, Myeloid diff 2 active (no result: ATG4B inhibitor)
Cc1ccc(S(=O)(=O)NNC(=O)C2CCN(Cc3ccccc3)CC2)cc1	M1 antag 80.0
COc1ccc2oc(C(=O)OCC(=O)NCc3ccco3)c(C)c2c1	none
N#C/C(=C/C1=C(N2CCOCC2)C(=C/c2ccc(Cl)cc2Cl)/CC1)C(=O)Nc1ccccc1F	Myeloid diff 2 active
CN(C(=O)COc1ccccc1C(=O)NCCOc1ccccc1)c1ccccc1	M1 antag 50, Myeloid diff 2 inconclusive
CCOc1cccc(N2C(=O)CC(N(CCc3ccc(OC)c(OC)c3)C(=O)CC)C2=O)c1 (stereo not drawn)	none
Cc1c(C(=O)NCc2ccc([N+](=O)[O-])cc2)sc(=O)n1Cc1ccc2c(c1)OCO2	CHRM1 agonist 18.7 (no result: ATG4B inhibitor)
O=C(O)c1ccc(S(=O)(=O)N2CCC3(CC2)CC(=O)c2ccccc2O3)cc1	none
CCCCN1C(=O)C(CC(=O)NCC2CCCCC2)CC(C(=O)N(C(C)C)C(C)C)=C1C (stereo not drawn)	none (no result: ATG4B inhibitor)
C[n+]1ccn(CC(=O)c2cc(C(C)(C)C)c(O)c(C(C)(C)C)c2)c1	none
COc1cc(CNC(C)c2ccccc2)cc(Br)c1OCc1ccccc1 (stereo not drawn)	none
CCc1ccc(-n2cc(-c3ccc(F)cc3)[n+]3c2SCCC3)cc1	M1 antag 52
CCCCn1c(-c2ccc(Cl)c(Cl)c2)nc2cc3[nH]c(=O)c(C(C)C)nc3cc21	none
CN1CCN(C2=Cc3cc(Cl)ccc3Sc3cc(F)ccc32)CC1	M1 antag 82
CCOC(=O)C1CCCN(C(=O)CCCn2nc(C)n3c(cc4sccc43)c2=O)C1 (stereo not drawn)	CHRM1 agonist 34.5
CC(C)(C)c1ccc(C(=O)NNC(=O)CCc2ccccc2)cc1	Myeloid diff 2 active
CCC(C)(C)NC(=O)C(c1ccccc1Cl)N(Cc1cccnc1)C(=O)CCC(=O)Nc1cc(C)on1 (stereo not drawn)	none
CC(=O)CCc1ccc(OCCCCN2CCC(Cc3ccccc3)CC2)cc1	M1 antag 60
COCCCNC(=S)N1CCC(NC(=O)Nc2ccc(C)cc2)CC1	none
Nc1ccc2nc3c(=O)n(C4CCCCC4)c(=O)[nH]c3nc2c1	CHRM1 agonist 100
CCN(CC(=O)Nc1ccc(NC(C)=O)cc1)C(=O)c1ccc(COc2ccc(C(C)(C)C)cc2)cc1	none
CCn1c(C(=O)N2CCCC(C(=O)NCCCc3ccccc3)C2)cc2sccc21 (stereo not drawn)	none
c1ccc2c(c1)[nH]c1ccncc12	CHRM1 agonist 18.2
CCN(CC)c1ccc(/C=C2\SC(N)=NC2=O)cc1	Myeloid diff 2 active
Cc1ccc(C(=O)Nc2nnc(-c3ccco3)o2)cc1	none
O=C(O)CN=C1NC2(CCCC2)Cc2ccccc21	none
CC(=Nc1ccccc1)C1=C(O)CSC1=O	none
CC(C)(C)c1ccc(C(=O)NCc2nnc(SCC(=O)NCC3CCCO3)o2)cc1 (stereo not drawn)	none
COc1ccc(/C=C2/Sc3ccc(C(=O)N4CCOCC4)cc3NC2=O)cc1OC	none
OC(C#CCN1CCCC1)(c1ccccc1)c1cccnc1 (stereo not drawn)	M1 antag 99.5
C=CCn1c(=O)[nH]c2nc3cc(N=CN(C)C)c(C)cc3nc2c1=O	none
C[C@@H](OC(=O)N(C)Cc1ccccc1)[C@H]1O[C@]2(C)CCCC[C@H]1O2	none
Cc1sc2nc(CSc3ccccc3)nc(NCCN(C)C)c2c1C	none
CC(C)OC(=O)Nc1ccc2c(c1)N(C(=O)N1CCN(C)CC1)c1ccccc1CC2	M1 antag 78
CNC(=O)CSc1nnc(-c2ccco2)n1-c1ccccc1OC	CHRM1 PAM 24.6
